Reference: publication PMC13494018
Values without a mark were called inactive. No rule for the calls is given here.

B1: d4r2_design_ppi_319_dldesign_0_cycle0_af2pred (protein)
chain: EEEEKESERLAEEARRAAEEARRRIREAAERSAEAAREALEEARRRMEELIKEAKKHKKAYAVAAGEAERVLHFGEAALARREAAE
B2: d4r3_design_ppi_53_dldesign_0_cycle1_af2pred (protein)
chain: MDPEVTKKKEAEVEAAGDVKLEGIKYLEEAKKLAKEDKEKGRKLLEEAAKEFKERAKEYEKEGKKIAARYAKEEAKKLEELAKEL
B3: d4r2_design_ppi_363_dldesign_0_cycle1_af2pred (protein)
chain: GLAEAEKKQKELEEKSTKEYIEKVIKESKKKAKELKKKGEEAKKYAEKIEAEVEKAEKATLDEAIEYTSKARKLVEEAEKKL
B4: d4r2_design_ppi_378_dldesign_0_cycle0_af2pred (protein)
chain: MEEERQKKAEEELKKAKEAVEEGIKYAKEGNIMEANAKLSEARVHAEKAKKLDPETGKEIEKLVEEARKKIKEIAEK
B5: d4r2_design_ppi_310_dldesign_0_cycle1_af2pred (protein)
chain: AVEKALKIIEETEKEAKEAFEKNPETGLAIAKATYRTAEHLGSKLNKEDAEKLKKKGKEYLEEFEKRYKEKKKELEE
B6: d4r3_design_ppi_205_dldesign_0_cycle0_af2pred (protein)
chain: SKEEKVKEYLEKAKEALEKMKETAADATAMNANYTEAKYYADKAAKESEEFKEEAEKLKEEAKKAYKEAAAKYAAAKAAAA
B7: d4r3_design_ppi_107_dldesign_0_cycle1_af2pred (protein)
chain: SAAAKEAAEKQEGRFEADLYEVKAKNAAEKYKDDKKKQAEVLEKIAEEAKKKAKEASPVIAKGYKEGAKVAEKLAKEAKKEA
B8: d4r2_design_ppi_419_dldesign_0_cycle0_af2pred (protein)
chain: DEEKEELKKKIEEAKKKVEEAKKLAEKTSEEVKKLTKEAETEIALAEGYLDNGAAIELAKKKAEEGLKLADEALKLAEKILKEKE
B9: d4r2_design_ppi_460_dldesign_0_cycle0_af2pred (protein)
chain: EELKKLTEEALKKAEEAEKKAKELIKEGKTTPLVKKALEAAEKAEAASISPERALEYAKKAEELYKKAIEEIK
B10: d4r3_design_ppi_139_dldesign_0_cycle1_af2pred (protein)
chain: SMMDEVAKKREKKLIEESTAAAKAALAEAKAIAAGADTPENRAARAAAAEKAIANARIAGGALGKEEGEKLVSEVEAAVKA
B11: d4r2_design_ppi_432_dldesign_0_cycle1_af2pred (protein)
chain: EEEEKKKAEEEAKKVAELALKDPEAGAKAAKEMLPWSAEGLEALAKALAEAAKKAAKEDPEKAEKIKKVYNDAASAALRAEAKEERKA
B12: d4r2_design_ppi_171_dldesign_0_cycle1_af2pred (protein)
chain: ANEAEAEKYYAEGEQKMILGDTAYEMGKKKGPIFYKIAAEEYKEAAELYKEAAKLASPEKAKEYKEKAKEAEEKSKEAKKKGEE
B13: d4r2_design_ppi_407_dldesign_0_cycle0_af2pred (protein)
chain: MEEKKNKAKQFAFSEFMKAAAAAPPELRPKIEEAMDKTLEALDESFDKAIKVAEEVAKLPIAKKYAEKAKKFIEEQKK
B14: d4r3_design_ppi_43_dldesign_0_cycle1_af2pred (protein)
chain: SLIEEMKKELEELVKKAEAASPAEAPWYAQEARSYGKYYSEKVEKEGNPEEAKKAKEIAEKLSEEARKIAEKKR
B15: d4r2_design_ppi_327_dldesign_0_cycle1_af2pred (protein)
chain: DETVIQAKATIESAKERAEHIKKAIKEKPKTKEELKKAKKILEELEKKAEEAYKKAGEAVKEEYEKAKKAIKEAKKEAEKNLK
B16: d4r3_design_ppi_187_dldesign_0_cycle1_af2pred (protein)
chain: SEEKEEGEIYVKHAKLAIEAGKEEKEAGDYKSAIALAKTAIKEAKRAIENPDEEAKKKGKEKLKEAEKALEEIEKALKEAEEK
B17: d4r2_design_ppi_271_dldesign_0_cycle0_af2pred (protein)
chain: MTKEELEKLKKEVEEAEKLAQEVLKIDKESGEEILKLVTKAKGYAEFAEDALELGSQKAAESFAKKAKEYVKKAEKLAKETLAKAA
B18: d4r3_design_ppi_206_dldesign_0_cycle1_af2pred (protein)
chain: SPEERELAARAQEEAALAKGMKIVVKNNPKSEKAIKDAEETAKEALEAAERIEKLENPTPEAKAAAERARKEAEELLKEVKKAK
B19: d4r2_design_ppi_226_dldesign_0_cycle0_af2pred (protein)
chain: SELEEEAKKVAEEARELAKEAEEAAEKILKEKNNLKEAGTLYAQSAQAKQAAEAVELNPEKAEEARERLKKAKERMKEAVKKAE
B20: d4r2_design_ppi_152_dldesign_0_cycle0_af2pred (protein)
chain: AAAAAEAEKAAAAATQKAEELAEKRGEEHGAEVGLKKYLENPEEAKKMGKEIYELGLKKYKELKKKEEEEK
B21: d4r2_design_ppi_339_dldesign_0_cycle1_af2pred (protein)
chain: GESTEKAKKIYEEIKKKAEEYKKKAKEAAELLVEKGEEGGKKLKEIEEEAAKELPEVSFQVKAYINTLKEEAEKRRKEKEA
B22: d4r2_design_ppi_335_dldesign_0_cycle1_af2pred (protein)
chain: GAVTEALDKVLELSEKAIELAEKALKAAKEDKEEAKKYLEKAREKVKEAEKLAKESGSKAGKSIARNTKEYVEKKEKEIKEII
B23: d4r2_design_ppi_363_dldesign_0_cycle0_af2pred (protein)
chain: SLEEAKKSQEELQKKSTEKWLETQIKEAEKKAKEFKSLGEEAKKKAEEILKEVEKAKASTPEEGLEHAAKAAKIIEEAEKKL
B24: d4r2_design_ppi_190_dldesign_0_cycle1_af2pred (protein)
chain: MEVEKTAKEAVEAVKAKSPKAAPKMEEAKKAAIEAAKLGKKEEALELLTKAKKAAEAGNVAEAIAYANEAIWLGEKLKK
B25: d4r2_design_ppi_226_dldesign_0_cycle1_af2pred (protein)
chain: MELEKKAKEVAKEAKEKAEEAEKAAEEILKKKKAIKEAGTLYSASERFKQVAEAAELDPSKAEEGRKVMERLKERAEKAVKEAE
B26: d4r2_design_ppi_295_dldesign_0_cycle1_af2pred (protein)
chain: MAEEAAKAVKNRAERLAKEFPEAAPVMKAVAEEAKKKLEEAKGKSPTEIANVAQDYQAEATAKYAEVKRETEKKLAA
B27: d4r2_design_ppi_327_dldesign_0_cycle0_af2pred (protein)
chain: SQEVIQAKGKIQAAKEQAEAMKEAIEKKPKSPEELERALERLKRLEEEAKEAAKKAGEEVKEEYEEAKKAIEEAKKAAEENRK
B28: d4r3_design_ppi_140_dldesign_0_cycle0_af2pred (protein)
chain: ATEEQKLKAEAAALGGLYVFSPEGGKRRLERIKEELEEEAERYKEENPEKGPEYEKELREKFETLKELMEKEAAEIKA
B29: d4r2_design_ppi_335_dldesign_0_cycle0_af2pred (protein)
chain: SKVTEDQDKIIELSNKAVEKAEKALEAAKKDKEEAKKYLEEAEKLVEEAEKLAKESGSKAGRAIARNTKEYLEKKKKEIEELL
B30: d4r2_design_ppi_407_dldesign_0_cycle1_af2pred (protein)
chain: SEEAKIKAKQYTSSLFTKAYLKASPETAPKIEEALEKAFEAIDKSFDEAIAVMKELAELPEAKEEAEKAEKFVAEQKK
B31: d4r3_design_ppi_205_dldesign_0_cycle1_af2pred (protein)
chain: DLDAKAQALLDQAKEALAQMQATAADTVAYLSQATDAKYYARKAAKLDPKFKPQADALIAQLDAALAAAKAAYQAAKAAAA
B32: d4r3_design_ppi_225_dldesign_0_cycle0_af2pred (protein)
chain: AEDAALAKQAAAKLAEARQKANEALQYAKNGNVEEAKKSLEEAKAALAEAKALAAKASPETQAKAQKALDGVEKRIAEAEKAIKEK
B33: d4r3_design_ppi_39_dldesign_0_cycle0_af2pred (protein)
chain: DYEKKLKEEMEKYKKEAEKAAADPGAMYQKVLEGKAAADGIVNIAKEEAEEKGDEELKKKAEEAKKKAEEAIKEMKAKADAAAAA
B34: d4r3_design_ppi_32_dldesign_0_cycle1_af2pred (protein)
chain: AEEKAKEAKELAEKAKKTAKEAKELGDEEAAKLAEEGAKDAEEASKIFESGASPAEQADAMAKYRSGKAYNDLAEKRIKEKKK
B35: d4r2_design_ppi_432_dldesign_0_cycle0_af2pred (protein)
chain: AEEELKEAERKAKEVAKLAMEDPEAGAKEAEKMSEGSAEALEALAKELKKAAKEAEKEDKEKAEKIKKIYNKAAAAALRAEALADNAA
B36: d4r2_design_ppi_159_dldesign_0_cycle1_af2pred (protein)
chain: ELEEEAKKAKEVAEKLKKFNLESRLEADEIEAKSKAALREGKENNEEAKKEGLKKVKEQLKKAEELLKKL
B37: d4r2_design_ppi_477_dldesign_0_cycle0_af2pred (protein)
chain: EEEKKEKLKKERHELASELARLASLADALGDKELAEKAEKAMELLALDPEKGKEAAKEVKEAAKKRLAAAKAAAA
B38: d4r3_design_ppi_27_dldesign_0_cycle1_af2pred (protein)
chain: AEEKAKRMEKKAKEIAEEAKELKKNAPKLDPEEAEKKARLLLGRAEGLLEQAKFGGLPEKVEKAAKEAVKAAKEALKVAKELKEK

molecular target: VTCN1, Q7Z7D3
Sequence (Q7Z7D3 whole entry): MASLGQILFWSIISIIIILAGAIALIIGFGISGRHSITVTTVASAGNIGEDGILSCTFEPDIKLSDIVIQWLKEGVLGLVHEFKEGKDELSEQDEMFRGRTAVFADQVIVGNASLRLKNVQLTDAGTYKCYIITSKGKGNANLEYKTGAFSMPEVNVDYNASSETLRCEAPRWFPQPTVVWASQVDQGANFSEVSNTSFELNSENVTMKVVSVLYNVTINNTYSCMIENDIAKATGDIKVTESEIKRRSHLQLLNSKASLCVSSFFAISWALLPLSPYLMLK

Binder | binding in a display sort
B1 | not found
B2 | not found
B3 | not found
B4 | not found
B5 | not found
B6 | not found
B7 | not found
B8 | not found
B9 | not found
B10 | not found
B11 | not found
B12 | not found
B13 | not found
B14 | not found
B15 | not found
B16 | not found
B17 | not found
B18 | not found
B19 | not found

Binder | binding in a display sort
B20 | not found
B21 | not found
B22 | not found
B23 | not found
B24 | not found
B25 | not found
B26 | not found
B27 | not found
B28 | not found
B29 | not found
B30 | not found
B31 | not found
B32 | not found
B33 | not found
B34 | not found
B35 | not found
B36 | not found
B37 | not found
B38 | not found
